From PubChem BioAssay (NCATS)
Results filed as inconclusive are left out. Where a call stands in place of a potency, no number is given. Unmarked numbers belong to inactive results. Calls of active or inactive are those of the source. Calls follow the shape of the dose curve; as a rule, active = well fitted cell-killing curve with a large enough effect; inconclusive = small, poorly fitted or top-dose-only effect, or effect the other way; inactive = no such curve, though single readings can be large or run the other way.

How the values were obtained:
[1] = Quantitative High-Throughput drug screen in 47 multiple myeloma cell lines against the NCATS MIPE library collection: PE2_PLB cell viability assay (AID 1919869); also: nearly all actives have a fitted effect of over 35% in size
Method in brief: (§1)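 qHTS format: cells plated (500/well), pin-dosed with MIPE 4.0 compounds, kept 48 h at 37 °C. Readout was CellTiter-Glo luminescence, median RLU.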

[2] = Quantitative High-Throughput drug screen in 47 multiple myeloma cell lines against the NCATS MIPE library collection: PCM6_Riken cell viability assay (AID 1919870); also: nearly all actives have a fitted effect of over 30% in size
Method in brief: as §1

[3] = Quantitative High-Throughput drug screen in 47 multiple myeloma cell lines against the NCATS MIPE library collection: RPMI8226_ATCC cell viability assay (AID 1919871); also: nearly all actives have a fitted effect of over 30% in size
Method in brief: as §1

[4] = Quantitative High-Throughput drug screen in 47 multiple myeloma cell lines against the NCATS MIPE library collection: KMS11_JCRBsus cell viability assay (AID 1919873); also: nearly all actives have a fitted effect of over 50% in size
Method in brief: as §1

[5] = Quantitative High-Throughput drug screen in 47 multiple myeloma cell lines against the NCATS MIPE library collection: KMS28BM_JCRB cell viability assay (AID 1919874); also: nearly all actives have a fitted effect of over 35% in size
Method in brief: as §1

[6] = Quantitative High-Throughput drug screen in 47 multiple myeloma cell lines against the NCATS MIPE library collection: UTMC2_PLB cell viability assay (AID 1919868); conditions: CellTiter-Glo ATP luminescence, 48 h; viability (% of DMSO control): at 45.8 µM (top of the series); also: nearly all actives have a fitted effect of over 55% in size
Method in brief: as §1

[7] = Quantitative High-Throughput drug screen in 47 multiple myeloma cell lines against the NCATS MIPE library collection: OPM2_DSMZ cell viability assay (AID 1919872); also: nearly all actives have a fitted effect of over 30% in size
Method in brief: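 CellTiter-Glo ATP luminescence gave viability after 48 h compound treatment at 37C of 500 multiple myeloma cells per well. Normalisation used DMSO-only wells as 100% and media-only wells as 0% viability; primary qHTS of approved and investigational drugs.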
Potency is read from the fitted curve at half-maximal effect.

Structure (SMILES)	Potency [1]	Potency [2]	Potency [3]	Potency [4]	Potency [5]	Potency [6]	Potency [7]
O=C(NC[C@H](O)CO)c1ccncc1Nc1ccc(I)cc1F	5.26 µM (active)	16.6 µM (active)	0.833 µM (active)	2.64 µM (active)	inactive		
CC[C@]1(O)C[C@H]2CN(CCC3=c4ccccc4=N[C]3[C@@](C(=O)OC)(c3cc4c(cc3OC)N(C)[C@H]3[C@@](O)(C(N)=O)[C@H](O)[C@]5(CC)C=CCN6CC[C@]43[C@@H]65)C2)C1						0.0053 µM (active)	0.0074 µM (active)
CCn1c(-c2nonc2N)nc2cncc(CNC3CCNCC3)c21	5.9 µM (active)	4.18 µM (active)			20.9 µM (active)		
COc1cc2ncn(-c3cc(OCc4ccccc4S(C)(=O)=O)c(C#N)s3)c2cc1OC	1.05 µM (active)	inactive	inactive				inactive
CCC[C@H](N[C@@H](C)C(=O)N1[C@@H]2CCCC[C@H]2C[C@H]1C(=O)O)C(=O)OCC		inactive		inactive	inactive	1.32 µM (active)	
FC(F)(F)c1ccc(C=Cc2nc(COc3ccc(CCCCn4ccnn4)cc3)co2)cc1		0.0118 µM (active)		0.0235 µM (active)		0.0833 µM (active)	
CN[C@@H](C)[C@H]1[C@H](O)C[C@@]2(C)[C@@H]3CC[C@H]4C(C)(C)[C@@H](NC)CC[C@@]45C[C@@]35CC[C@]12C	inactive		inactive		inactive		inactive
O=C(O)c1ccc(O)c2ncc(N3CCOCC3)cc12	16.6 µM (active)	inactive					inactive
COc1ccc(C=CC(=O)Nc2ccccc2C(=O)O)cc1OC	14.8 µM (active)	inactive	inactive				inactive
C[C@H](c1ccc(F)cc1CCCC(=O)O)N(c1cc(F)ccc1F)S(=O)(=O)c1ccc(Cl)cc1		6.62 µM (active)			16.6 µM (active)	14.8 µM (active)	3.32 µM (active)
CN1CCc2c(n(Cc3ccc(C(=O)NO)cc3)c3ccccc23)C1	20.9 µM (active)	20.9 µM (active)		18.7 µM (active)	18.7 µM (active)		
CC(=O)OCC(=O)[C@@]1(O)CC[C@H]2[C@@H]3CCC4=CC(=O)C=C[C@]4(C)[C@@H]3[C@@H](O)C[C@@]21C	inactive	inactive		0.235 µM (active)			inactive
CC(C)c1c(C(=O)Nc2ccccc2)c(-c2ccccc2)c(-c2ccc(F)cc2)n1CC[C@H](O)C[C@@H](O)CC(=O)O	11.8 µM (active)	16.6 µM (active)	10.5 µM (active)	10.5 µM (active)			
CC1C(=O)OC2C(O)C34C5CC(C(C)(C)C)C36C(OC(=O)C6O)OC4(C(=O)O5)C12O (centres undefined)	inactive		inactive	inactive	inactive		inactive
N#Cc1ccc(Oc2ccc3c(c2)COB3O)cc1	20.9 µM (active)		inactive				inactive
CN1CCC[C@H]1CCO[C@](C)(c1ccccc1)c1ccc(Cl)cc1			inactive			14.8 µM (active)	inactive

Structure (SMILES)	Potency [1]	Potency [2]	Potency [3]	Potency [4]	Potency [5]	Potency [6]	Potency [7]
COc1ccc2ccc(=O)oc2c1CC=C(C)C	inactive	inactive					
O=C1NC(=O)C(=Cc2ccc(-c3ccc(F)cc3O)o2)S1	7.43 µM (active)		9.35 µM (active)		inactive		inactive
CC(C)(OCc1nn(Cc2ccccc2)c2ccccc12)C(=O)O	inactive	inactive	inactive	inactive	inactive		inactive
CS(=O)(=O)c1ccc(C2=C(c3ccccc3)C(=O)OC2)cc1		inactive		inactive		inactive	inactive
O=[N+]([O-])c1ccc(Nc2ccccc2-c2ccccc2)c2nonc12	20.9 µM (active)						
OC[C@H]1O[C@@H](O[C@H]2[C@@H](O)[C@@](O)(CO)O[C@@H]2CO)[C@H](O)[C@@H](O)[C@@H]1O				inactive		inactive	inactive
NCC1CCC(C(=O)O)CC1 (centres undefined)	inactive	inactive	inactive	inactive	inactive		inactive
COc1c(C)c2c(c(O)c1CC=C(C)CCC(=O)OCCN1CCOCC1)C(=O)OC2	4.18 µM (active)		4.18 µM (active)				13.2 µM (active)
CC(C)c1onc(-c2c(Cl)cccc2Cl)c1COc1ccc(C=Cc2cccc(C(=O)O)c2)c(Cl)c1	inactive		inactive	inactive	inactive		inactive
Cn1cnc(-c2cc3nccc(Oc4ccc(NC(=S)NC(=O)Cc5ccccc5)cc4F)c3s2)c1	13.2 µM (active)			20.9 µM (active)		0.132 µM (active)	
C[C@@]1(c2cc(-c3cncnc3)c(F)cc2F)CCSC(N)=N1		2.96 µM (active)	inactive		13.2 µM (active)	inactive	
Cc1ccc2c(=O)c3cccc(CC(=O)O)c3oc2c1C	20.9 µM (active)	23.5 µM (active)	inactive	inactive	inactive		
CC1CCN(c2cc(N3CCN(C)CC3)ccc2NC(=O)c2cc(C#N)c[nH]2)CC1	inactive	7.43 µM (active)	18.7 µM (active)	inactive	inactive		
Cc1c(C(=O)Nc2ccc(N3C[C@@H](C)O[C@@H](C)C3)nc2)cccc1-c1ccc(OC(F)(F)F)cc1	inactive	inactive	16.6 µM (active)	inactive			23.5 µM (active)
Cc1ccc2c(c1)c1c(n2CCc2ccc(C)nc2)CCN(C)C1	inactive	inactive		inactive	inactive		
